Measured values published in PubChem BioAssay (NCATS).
Several values for one entry are separate records, joined by “and”; a condition that tells them apart may be missing. Equal values may be shown once. Records with an inconclusive call do not appear. A structure can be active in one record and inactive in another. Activity calls are given as the source filed them. Unless noted, calls follow the shape of the dose curve; as a rule, active = well fitted curve in the direction sought with a large enough effect; inconclusive = small, poorly fitted or top-dose-only effect, or another doubt; inactive = no such curve, though single readings can be large; an effect the other way counts as inactive or inconclusive.

Legend:
[1] = qHTS assay for small molecule agonists of the antioxidant response element (ARE) signaling pathway (AID 651741; active = well fitted activation curve with a large enough effect in the signal ratio; the % refers to the signal ratio; also: potency is read from the fitted curve at half-maximal effect; as to activation: % of control where 0% means no effect)
How it was run: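 Reporter: beta-lactamase under ARE, stably in HepG2. Exposure: 16 h, 37 C, compounds delivered in DMSO by pin tool after 5 h cell preincubation. Readout: FRET substrate fluorescence after 2 h at RT.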

[2] = qHTS assay for small molecule activators of the p53 signaling pathway (AID 651743; active = well fitted activation curve with a large enough effect in the signal ratio, not every such curve was filed as active; the % refers to the signal ratio; also: % of control where 0% means no effect); settings: HCT-116 p53RE-bla, beta-lactamase FRET ratio, 16 h; activation: stronger effect = higher value
How it was run: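 Agonist-mode quantitative HTS in HCT-116 cells carrying a p53-response-element beta-lactamase reporter; 16 h compound treatment at 37 C, then FRET substrate loading for 2 h at room temperature and fluorescence read.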

[3] = qHTS assay for small molecule activators of the nuclear factor-kappa B (NF-kB) signaling pathway (AID 651749; active = well fitted activation curve with a large enough effect in the signal ratio; the % refers to the signal ratio; also: % of control where 0% means no effect); settings: NF-kB-bla ME-180 cells, beta-lactamase FRET ratio, 16 h; stronger effect = higher value
How it was run: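 Human ME-180 cervical cells with an NF-kB-bla construct; compounds added via 23 nL pin transfer, DMSO as vehicle; incubation 16 hr. Reporter activity measured by FRET disruption.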

[4] = qHTS assay for small molecule disruptors of the mitochondrial membrane potential - 1 hr assay (AID 651754; calls by dose curve; also: nearly all actives have a fitted effect of over 35% in size; also: potency is read from the fitted curve at half-maximal effect)
How it was run: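 Loss of mitochondrial potential shifts the cationic dye from red mitochondrial aggregates to green cytoplasmic monomers. Cells (HepG2) are treated with compound for 1 hr before a 30 min dye incubation at 37C.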

[5] = biological target: Tumor necrosis factor (Homo sapiens) (UniProt P01375); assay: qHTS assay to identify small molecules that stimulate Tumor Necrosis Factor-alpha (TNF-alpha) secretion (AID 651757; active = well fitted curve in the direction sought with a large enough effect in the signal ratio; the % refers to the signal ratio; also: 0% is about no effect)
Tumor necrosis factor (Homo sapiens), sequence (P01375 whole entry, looked up): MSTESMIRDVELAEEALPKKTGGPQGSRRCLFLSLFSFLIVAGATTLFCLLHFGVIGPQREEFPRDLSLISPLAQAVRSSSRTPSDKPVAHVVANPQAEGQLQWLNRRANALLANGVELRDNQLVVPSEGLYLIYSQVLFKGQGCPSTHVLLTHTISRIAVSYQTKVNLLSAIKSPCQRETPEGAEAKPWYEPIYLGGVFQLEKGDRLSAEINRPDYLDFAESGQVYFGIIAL
How it was run: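 Human monocytic THP-1 cells are plated, treated with compound and held at 37 C for 17 hrs. Labeled anti-TNF-alpha antibody mixture is then added; after 3 hr at room temperature, TR-FRET signal reports secreted TNF-alpha.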

[6] = qHTS assay for environmental chemicals that activate the Aryl hydrocarbon Receptor (AhR) signaling pathway (AID 651777); settings: 1A2-DRE human hepatoma cells, luciferase, 24 h; stronger effect = higher value; also: % of control where 0% means no effect; nearly all actives have a fitted effect of over 15% in size
How it was run: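 1A2-DRE human hepatoma reporter line; 1,200 cells/well; cmpd or DMSO 24 h, 37 C/5% CO2; One-Glo 30 min RT; luciferase lum.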

[7] = biological target: Peroxisome proliferator-activated receptor alpha (Homo sapiens) (UniProt Q07869); assay: qHTS assay for small molecule agonists of the peroxisome proliferator-activated receptor alpha (PPARalpha) signaling pathway (AID 651778); settings: PathHunter PPARalpha complementation, chemiluminescence, 6 h; stronger effect = higher value; also: % of control where 0% means no effect
Peroxisome proliferator-activated receptor alpha (Homo sapiens), sequence (Q07869 whole entry, looked up): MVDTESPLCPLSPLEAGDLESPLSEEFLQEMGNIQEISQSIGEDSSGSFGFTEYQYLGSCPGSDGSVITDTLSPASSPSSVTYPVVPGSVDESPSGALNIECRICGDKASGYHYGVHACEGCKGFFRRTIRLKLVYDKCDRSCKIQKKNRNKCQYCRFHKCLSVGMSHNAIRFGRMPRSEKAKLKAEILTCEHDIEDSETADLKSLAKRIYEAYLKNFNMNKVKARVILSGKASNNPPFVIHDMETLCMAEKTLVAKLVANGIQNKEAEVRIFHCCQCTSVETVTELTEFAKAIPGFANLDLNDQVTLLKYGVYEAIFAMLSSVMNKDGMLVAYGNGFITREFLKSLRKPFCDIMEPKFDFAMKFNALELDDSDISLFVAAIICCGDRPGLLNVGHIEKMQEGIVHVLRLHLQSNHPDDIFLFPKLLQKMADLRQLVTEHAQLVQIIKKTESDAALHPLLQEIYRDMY
How it was run: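 Cells plated at 2,000/well and held overnight at 37 C, 5% CO2, then compound added by pin tool for 6 hr; after PathHunter detection reagent and 60 min at room temperature, chemiluminescence from enzyme complementation was read.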

[8] = biological target: Nuclear receptor ROR-gamma (Homo sapiens) (UniProt P51449); assay: qHTS assay for small molecule antagonists of the retinoid-related orphan receptor gamma (ROR-gamma) signaling pathway (AID 651802);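 also: CHO cells with doxycycline-induced ROR-gamma expression; % is scaled to controls: 0 for no effect and ±100 for the full control effect; nearly all actives have a fitted effect of over 60% in size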
Nuclear receptor ROR-gamma (Homo sapiens), sequence (P51449 whole entry, looked up): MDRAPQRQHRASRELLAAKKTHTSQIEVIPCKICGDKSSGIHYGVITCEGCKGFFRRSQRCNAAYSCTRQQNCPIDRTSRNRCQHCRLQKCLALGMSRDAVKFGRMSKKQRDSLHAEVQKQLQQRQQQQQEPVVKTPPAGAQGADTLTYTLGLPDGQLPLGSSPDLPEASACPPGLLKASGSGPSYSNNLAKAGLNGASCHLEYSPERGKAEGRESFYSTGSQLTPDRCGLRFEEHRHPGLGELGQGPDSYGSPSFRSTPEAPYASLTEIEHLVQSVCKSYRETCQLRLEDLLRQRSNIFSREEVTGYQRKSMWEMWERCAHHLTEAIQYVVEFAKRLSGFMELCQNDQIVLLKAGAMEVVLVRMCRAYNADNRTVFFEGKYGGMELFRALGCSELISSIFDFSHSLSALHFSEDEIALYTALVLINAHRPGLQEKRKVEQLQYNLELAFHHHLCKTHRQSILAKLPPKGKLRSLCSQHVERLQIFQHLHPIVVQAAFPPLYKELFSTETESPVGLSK
How it was run: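 Steps: cells dispensed; compound or DMSO transferred by pin tool; doxycycline added to induce the ROR response element-driven luciferase; plates held 16hr at 37C; ONE-Glo added and luminescence measured.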

[9] = biological target: Arylsulfatase A (Homo sapiens) (UniProt P15289); assay: qHTS screen for enhancers of Arylsulfatase A (ASA1): LOPAC Validation Assay (AID 720538); settings: outcome: dose series up to 57.5 µM; also: 0% is about no effect
Arylsulfatase A (Homo sapiens), sequence (P15289 whole entry, looked up): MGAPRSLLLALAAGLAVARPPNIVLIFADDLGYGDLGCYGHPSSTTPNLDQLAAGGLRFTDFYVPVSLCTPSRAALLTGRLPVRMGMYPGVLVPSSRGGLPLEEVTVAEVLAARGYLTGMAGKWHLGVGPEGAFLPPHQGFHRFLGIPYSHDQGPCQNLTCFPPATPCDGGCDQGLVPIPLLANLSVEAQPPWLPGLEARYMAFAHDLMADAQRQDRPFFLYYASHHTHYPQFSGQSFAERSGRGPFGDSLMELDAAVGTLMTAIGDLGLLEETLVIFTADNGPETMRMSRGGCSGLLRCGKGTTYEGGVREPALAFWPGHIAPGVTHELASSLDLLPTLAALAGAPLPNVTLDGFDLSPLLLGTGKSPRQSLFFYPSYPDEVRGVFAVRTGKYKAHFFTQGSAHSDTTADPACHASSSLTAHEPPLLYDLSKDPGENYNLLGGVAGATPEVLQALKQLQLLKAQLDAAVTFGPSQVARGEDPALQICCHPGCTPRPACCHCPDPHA
How it was run: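 Read-out: fluorescence at Ex=525/Em=598 nm after 1N NaOH final stop. Patient fibroblasts carrying ASA-I179S had 48h compound exposure, then 14h room-temperature pNCS hydrolysis (0.5mM final) in lysis buffer. Signal increase = enhanced activity.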

[10] = Cytotoxicity counterscreen for NFkB agonists and antagonists (AID 624476);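 also: cells exposed to compound for 48 hours; % is scaled to controls: 0 for no effect and ±100 for the full control effect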
[11] = qHTS Assay for Identification of Small Molecule Agonists for NFkB Signaling Pathway. (AID 624478); also: 0% is about no effect
How it was run: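 Activators were sought in reporter cells stimulated at the TNF alpha EC50 (10 pM final). Compound and cytokine were co-incubated 5 hours at 37 C before beta-lactamase substrate detection by dual-emission fluorescence.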

[12] = qHTS Assay for Identification of Small Molecule Antagonists for NFkB Signaling Pathway. (AID 624479; calls by dose curve;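 also: pathway stimulated with TNF alpha; % is scaled to controls: 0 for no effect and ±100 for the full control effect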)
[13] = Cell Proliferation Assay against the TMD8 Cell Line (AID 651645); settings: TMD8 DLBCL cell line proliferation/viability; at 46.1 µM (top of the series);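 also: cells exposed to compound for 48 h before reading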
How it was run: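 Luminescent ATP read-out (CellTiter-Glo, 15 min RT) after 48 h compound exposure of log-growing TMD8 cells at 37C; percent activity scaled between DMSO as 100% and 9.2 uM bortezomib final as 0%.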

[14] = Cell Proliferation Assay against the HBL1 Cell Line (AID 651646); settings: HBL1 DLBCL cells; at 46.1 µM (top of the series);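 also: cells exposed to compound for 48 h before reading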
How it was run: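 After a 48 h incubation of 500 HBL1 cells/well in phenol red-free RPMI plus 5% FBS, relative luciferase units from CellTiter-Glo gave percent activity against DMSO and 9.2 uM bortezomib (final) controls.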

[15] = Cell Proliferation Assay against the TMD8 Cell Line (Caspase readout at 16 hrs) (AID 651712)
How it was run: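 16 h, 37 °C, TMD8 (500 cells/well), RPMI/5% FBS no phenol red; Caspase-Glo 3/7, 15 min RT, luminescence; %act: DMSO 0, bortezomib 9.2 uM final 100.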

[16] = Cell Proliferation Assay against the TMD8 Cell Line (Caspase readout at 8 hrs) (AID 651713);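 also: 0% = DMSO and 100% = 9.2 µM bortezomib caspase signal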
How it was run: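 Caspase 3/7 activation in ABC DLBCL TMD8 cells is measured by luminescence after an 8 h compound exposure at 37C. Relative light units are scaled between DMSO (0%) and 9.2 uM final bortezomib (100%).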

[17] = biological target: Tyrosine-protein kinase Yes (Homo sapiens) (UniProt P07947); assay: qHTS for small molecule inhibitors of Yes1 kinase: Primary Screen (AID 686947);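 also: plate controls were DMSO with enzyme for no effect and no-enzyme DMSO wells for full effect; nearly all actives have a fitted effect of over 60% in size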
Tyrosine-protein kinase Yes (Homo sapiens), sequence (P07947 whole entry, looked up): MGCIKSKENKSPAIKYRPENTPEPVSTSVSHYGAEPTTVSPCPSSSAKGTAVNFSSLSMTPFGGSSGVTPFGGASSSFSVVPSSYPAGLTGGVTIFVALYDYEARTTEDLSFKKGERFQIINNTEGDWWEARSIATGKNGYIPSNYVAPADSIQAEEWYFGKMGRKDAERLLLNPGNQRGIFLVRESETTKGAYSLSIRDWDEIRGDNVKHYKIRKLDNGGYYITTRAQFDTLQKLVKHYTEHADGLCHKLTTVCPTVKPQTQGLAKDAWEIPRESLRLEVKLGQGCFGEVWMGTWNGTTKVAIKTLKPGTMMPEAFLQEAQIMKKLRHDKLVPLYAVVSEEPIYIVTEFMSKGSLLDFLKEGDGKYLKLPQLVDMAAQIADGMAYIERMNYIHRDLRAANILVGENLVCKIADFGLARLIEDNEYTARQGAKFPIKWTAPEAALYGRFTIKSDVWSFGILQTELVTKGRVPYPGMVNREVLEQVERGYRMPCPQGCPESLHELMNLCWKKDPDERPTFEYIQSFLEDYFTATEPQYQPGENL
How it was run: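 ADP-Glo luminescence reports ADP formed by 4 nM Yes1 phosphorylating poly(E4Y) (0.3 mg/mL) with 0.1 mM ATP for 60 min at room temperature, following 20 min compound preincubation; normalised between DMSO wells with and without enzyme.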

[18] = qHTS for small molecule inhibitors of Yes1 kinase: Counter Assay (AID 686950);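 also: no kinase present so only ADP-Glo detection of a fixed ADP amount is tested; luminescence from ADP-Glo reporting ADP in a fixed ATP and ADP mixture; 0% = DMSO wells with ATP plus ADP and -100% = ATP-only wells without ADP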
How it was run: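 Measuring interference with ADP-Glo, the assay ran 60 min at room temperature on an ATP/ADP mix lacking enzyme. Values were normalized to ATP-plus-ADP (maximum) and ATP-only (minimum) DMSO controls.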

[19] = qHTS assay to identify small molecules that stimulate interleukin-8 (IL-8) secretion (AID 651758; active = well fitted activation curve with a large enough effect in the signal ratio; the % refers to the signal ratio; also: 0% is about no effect)
How it was run: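 Quantitative HTS in THP-1 monocytic cells at 2000 cells per well, with 16 hrs compound incubation at 37 C. IL-8 in the medium was then quantified by HTRF immunoassay, read after 1-3 hrs at room temperature.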

## Clc1ccc(C(c2ccc(Cl)cc2)C(Cl)(Cl)Cl)cc1
[1]
  Potency: 66.8 µM (active)
[2]
  activation: 2.65% (inactive)
[3]
  activation: 2.81% (inactive)
[4]
  Potency: inactive
[5]
  outcome: inactive
[6]
  activation: 0.0892% (inactive) and -0.298% (inactive)
[7]
  max response: 4.34% (inactive) and 1.18% (inactive)

## O=C1c2ccccc2C(=O)C1C(=O)C(c1ccccc1)c1ccccc1
[1]
  Potency: 61.1 µM (active)
[2]
  activation: 23.1% (inactive)
[3]
  activation: -1.82% (inactive)
[6]
  activation: 5.81% (inactive)
[7]
  max response: -1.83% (inactive)

## CCC(C)(C)c1ccc(O)cc1
[1]
  Potency: inactive
[2]
  activation: 0.115% (inactive) and -4.79% (inactive)
[3]
  activation: -2.14% (inactive) and 1.1% (inactive)
[5]
  outcome: inactive
[6]
  activation: 0.262% (inactive) and -0.822% (inactive)
[7]
  max response: 5.88% (inactive) and -1.73% (inactive)
[8]
  Potency: inactive

## COP(=S)(OC)Oc1cc(Cl)c(Cl)cc1Cl
[1]
  Potency: 24.3 µM (active)
[2]
  activation: -3.16% (inactive)
[3]
  activation: -1.3% (inactive)
[6]
  activation: 2.9% (inactive)
[7]
  max response: -0.715% (inactive)

## CC(C)NC(C)C
[1]
  Potency: inactive
[2]
  activation: -4.28% (inactive)
[3]
  activation: -1.54% (inactive)
[5]
  outcome: inactive
[6]
  activation: -1.71% (inactive)
[7]
  max response: 0.708% (inactive)
[8]
  Potency: inactive

## NCCc1ccc(O)cc1
[1]
  Potency: inactive
[2]
  activation: -2.23% (inactive)
[3]
  activation: -0.88% (inactive)
[5]
  outcome: inactive
[6]
  activation: -0.313% (inactive)
[7]
  max response: -1.42% (inactive)
[8]
  Potency: inactive
[9]
  outcome: inactive

## CC(C)(C)c1ccc(O)cc1
[1]
  Potency: inactive
[2]
  activation: -2.47% (inactive)
[6]
  activation: 0.343% (inactive)

## CC(=O)N1CCN(c2ccc(OC[C@H]3CO[C@](Cn4ccnc4)(c4ccc(Cl)cc4Cl)O3)cc2)CC1
[1]
  Potency: 30.6 µM (active)

## Oc1ccccc1
[1]
  Potency: inactive and 1000 µM (active)

## CCOC(=O)CC(SP(=S)(OC)OC)C(=O)OCC (stereo not drawn)
[1]
  Potency: 48.6 µM (active)
[2]
  activation: -1.29% (inactive) and 0.916% (inactive) and -0.523% (inactive)
[3]
  activation: -3.4% (inactive) and -2.42% (inactive)
[4]
  Potency: inactive
[5]
  outcome: inactive
[6]
  activation: 1.62% (inactive) and 10.4% (inactive) and -0.452% (inactive)
[7]
  max response: -2.48% (inactive) and 0.447% (inactive) and -3.85% (inactive)

## CC(C)c1cccc(C(C)C)c1O
[1]
  Potency: inactive
[2]
  activation: 0.635% (inactive)
[3]
  activation: 1.44% (inactive)
[4]
  Potency: inactive
[5]
  outcome: inactive
[6]
  activation: 0.116% (inactive)
[7]
  max response: -5.67% (inactive)
[8]
  Potency: inactive
[9]
  outcome: inactive

## CN1C[C@H](C(=O)N[C@]2(C)O[C@@]3(O)[C@@H]4CCCN4C(=O)[C@H](Cc4ccccc4)N3C2=O)C=C2c3cccc4[nH]cc(c34)C[C@H]21
[1]
  Potency: 37.6 µM (active)
[2]
  activation: -2.39% (inactive) and -2.48% (inactive)
[4]
  Potency: 11.9 µM (active)
[6]
  activation: 6.16% (inactive) and 6.48% (inactive)
[7]
  max response: -3.76% (inactive) and -6.49% (inactive)

## Nc1ccc([As](=O)(O)O)cc1
[1]
  Potency: inactive
[2]
  activation: -0.538% (inactive)
[3]
  activation: -0.596% (inactive)
[7]
  max response: -1.85% (inactive)

## COc1cc(OC)c(OC)cc1C=O
[1]
  Potency: inactive
[2]
  activation: -3.74% (inactive)
[3]
  activation: 2% (inactive)
[4]
  Potency: inactive
[5]
  outcome: inactive
[7]
  max response: 0.405% (inactive)
[8]
  Potency: inactive

## O=P1(N(CCCl)CCCl)NCCCO1 (stereo not drawn)
[10]
  outcome: inactive
[11]
  outcome: inactive
[12]
  outcome: inactive
[13]
  viability (% of control): 114%
[14]
  viability, percent of control: 108%
[15]
  outcome: inactive
[16]
  outcome: inactive
[1]
  Potency: inactive
[2]
  activation: -1.12% (inactive) and -2.77% (inactive)
[3]
  activation: -0.934% (inactive) and -1.34% (inactive)
[5]
  outcome: inactive
[6]
  activation: 0.318% (inactive) and -1.16% (inactive)
[7]
  max response: 7.32% (inactive) and -1.68% (inactive)
[8]
  Potency: inactive
[17]
  outcome: inactive
[18]
  outcome: inactive
[9]
  outcome: inactive

## COP(=S)(OC)Oc1ccc(SC)c(C)c1
[1]
  Potency: inactive
[2]
  activation: -1.52% (inactive) and -0.273% (inactive)
[3]
  activation: -0.287% (inactive) and 1.27% (inactive)
[5]
  outcome: inactive
[19]
  outcome: inactive
[7]
  max response: 6.43% (inactive) and 7.61% (inactive)
[8]
  Potency: inactive

## [N-]=[N+]=CC(=O)OC[C@H](N)C(=O)O
[1]
  Potency: inactive
[2]
  activation: -0.27% (inactive)
[3]
  activation: -0.449% (inactive)
[7]
  max response: 0.305% (inactive)

## Nc1ccccc1
[1]
  Potency: inactive
[2]
  activation: 1.3% (inactive)
[5]
  outcome: inactive
[19]
  outcome: inactive
[7]
  max response: 7.46% (inactive)
[8]
  Potency: inactive

## CCCC(C)(COC(N)=O)COC(N)=O
[1]
  Potency: inactive
[2]
  activation: 1.72% (inactive) and -1.16% (inactive)
[3]
  activation: 0.11% (inactive) and -1.2% (inactive)
[4]
  Potency: inactive
[5]
  outcome: inactive
[6]
  activation: 1.18% (inactive) and -0.314% (inactive)
[7]
  max response: -0.626% (inactive) and -5.23% (inactive)
[8]
  Potency: inactive
